# Data as given in PubChem BioAssay.
# Values joined by “and” are separate entries in the source; they are usually repeats but may differ in a detail not shown here. Equal entries are not always repeated. Active and inactive are the calls of the source.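 How the source made its calls, unless noted: active means thallium flux through the channel raised or lowered by more than 3 SD from vehicle-only wells, actives on both sides; inactive means the rest.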
# Legend:
# [1] = test system: F380Y; test: modulators of BK channel variants, profiling panel, selectivity assay, cell-based, U2OS BacMam, thallium flux, beta subunits (AID 1259406); conditions: at 30 µM;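 further: initial slope of Thallos dye fluorescence rise after thallium is added; log ratio against the mean of 0.3% DMSO vehicle wells on the same plate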
# [2] = test system: F380Y/beta1; test: as above; conditions: at 30 µM
# [3] = test system: F380Y/beta2Delta; test: as above; conditions: at 30 µM
# [4] = test system: F380Y/beta4; test: as above; conditions: at 30 µM
# [5] = molecular target: Calcium-activated potassium channel subunit alpha-1 (Homo sapiens) + Leucine-rich repeat-containing protein 26 (Homo sapiens) (UniProt Q12791+Q2I0M4); test: as above; conditions: F380Y/Slo1WT/gamma1, at 30 µM
# Calcium-activated potassium channel subunit alpha-1 (Homo sapiens) + Leucine-rich repeat-containing protein 26 (Homo sapiens), sequence (Q2I0M4 whole entry, looked up, one chain of several): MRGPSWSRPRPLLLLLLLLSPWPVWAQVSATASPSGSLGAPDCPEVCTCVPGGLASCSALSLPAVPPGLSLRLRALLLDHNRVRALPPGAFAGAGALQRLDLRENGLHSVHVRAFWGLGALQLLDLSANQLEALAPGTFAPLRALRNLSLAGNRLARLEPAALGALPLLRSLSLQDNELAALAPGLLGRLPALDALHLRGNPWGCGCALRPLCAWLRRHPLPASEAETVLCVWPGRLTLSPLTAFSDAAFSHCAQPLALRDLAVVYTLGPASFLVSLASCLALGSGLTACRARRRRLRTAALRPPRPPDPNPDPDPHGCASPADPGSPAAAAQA
# [6] = test system: R275C; test: as above; conditions: at 30 µM
# [7] = test system: R275C/beta1; test: as above; conditions: at 30 µM
# [8] = test system: R275C/beta2Delta; test: as above; conditions: at 30 µM
# [9] = test system: R275C/beta4; test: as above; conditions: at 30 µM
# [10] = test system: R275C/Slo1WT/beta2; test: as above; conditions: at 30 µM
# [11] = UWB1.289 ovarian carcinoma cell growth inhibition, synergistic combos for chromothripsis tumors, BGB or cisplatin combos (AID 1671456; in the data active means inhibition above about 80%;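 further: cells exposed to compound for four days; 0% = vehicle DMSO and 100% = killing by high DMSO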); conditions: UWB1.289 ovarian carcinoma cells, stronger effect = higher value
# [12] = LFS_MB_2R medulloblastoma cell growth inhibition, synergistic combos for chromothripsis tumors, cisplatin combos (AID 1671457; in the data active means inhibition above about 80%;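 further: cells exposed to compound for four days before readout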); conditions: LFS_MB_2R medulloblastoma cells, stronger effect = higher value
# [13] = MDA-MB-436 breast carcinoma cell growth inhibition, synergistic combos for chromothripsis tumors, BGB or cisplatin combos (AID 1671458; call rule not given here;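 further: cells exposed for 96 hours; 0% = vehicle DMSO and 100% = killing by high DMSO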); conditions: MDA-MB-436 breast carcinoma growth inhibition, drug combinations, stronger effect = higher value
# [14] = UWB1.289_BRCA1 ovarian cancer growth, cell-based, BGB or cisplatin combinations (AID 1671459; in the data active means inhibition above about 80%); conditions: UWB1.289 BRCA1 ovarian carcinoma, drug combinations, stronger effect = higher value
# [15] = human astrocyte viability loss, single and combined drugs, cytotoxicity control for chromothriptic childhood tumor combination screen, cell-based, BGB or cisplatin IC20 combos (AID 1671460; in the data active means inhibition above about 80%;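 further: cells exposed to compounds for 96 hours before viability readout; 0% = vehicle and 100% = killing control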); conditions: Human astrocytes, drug combinations, stronger effect = higher value
# [16] = growth inhibition of BT084 medulloblastoma cells, cell-based, ICGC_MB145, cisplatin and BGB IC40 combos (AID 1671461; in the data active means inhibition above about 80%;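 further: cells exposed to drugs for 96 hours; 0% = vehicle DMSO and 100% = high DMSO full killing control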); conditions: drug combinations, stronger effect = higher value
# [17] = growth inhibition of RCMB18 medulloblastoma cells, cell-based, cisplatin and BGB IC40 combos (AID 1671462; in the data active means inhibition above about 80%;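 further: cells exposed to compound for four days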); conditions: stronger effect = higher value
# [18] = growth inhibition of CRL1545 osteosarcoma cells, cell-based, cisplatin and BGB IC20 combos (AID 1671464; in the data active means inhibition above about 80%;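 further: cells exposed to compound for 96 hours before readout; 0% = vehicle DMSO and 100% = high DMSO killing control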); conditions: stronger effect = higher value
# [19] = measured here: inhibition with BGB combination, at 0.05 µM
# [20] = measured here: inhibition with cisplatin combination, at 0.05 µM
# [21] = measured here: combination with cisplatin, at 0.5 µM
# [22] = measured here: combination with cisplatin, at 5 µM
# [23] = measured here: BGB combination, at 0.5 µM
# [24] = measured here: BGB combination, at 5 µM
# [25] = measured here: cisplatin combination, at 0.5 µM
# [26] = measured here: cisplatin combination, at 5 µM
# [27] = BGB combination, concentration series, at 5 µM
# [28] = cisplatin combination, concentration series, at 5 µM
# [29] = measured here: combo with BGB IC20, at 0.5 µM
# [30] = measured here: combo with cisplatin IC20, at 0.5 µM
# [31] = cisplatin combination, at 0.5 µM
# [32] = measured here: BGB IC40 combination 0.05 uM, at 0.05 µM
# [33] = measured here: BGB IC40 combination, at 0.05 µM
# [34] = measured here: with BGB IC20 combination, at 0.5 µM
# [35] = measured here: with cisplatin IC20 combination, at 0.5 µM
structure (smiles),measurement,setting,value
O=C1[C@H]2CCCC[C@H]2C(=O)N1CCCCN1CCN(c2nsc3ccccc23)CC1,log fold change Tl+ flux,[1],0.0537 (inactive)
same,log fold change Tl+ flux,[2],0.0543 (inactive)
same,log fold change Tl+ flux,[3],0.0368 (inactive)
same,log fold change Tl+ flux,[4],0.0464 (inactive)
same,log fold change Tl+ flux,[5],-0.0162 (inactive)
same,log fold change Tl+ flux,[6],-0.0177 (inactive)
same,log fold change Tl+ flux,[7],0.107 (active)
same,log fold change Tl+ flux,[8],0.0344 (inactive)
same,log fold change Tl+ flux,[9],0.0306 (inactive)
same,log fold change Tl+ flux,[10],-0.00391 (inactive)
O=c1c(O)c(-c2ccc(O)c(O)c2)oc2cc(O)cc(O)c12,inhibition,[11]; at 0.5 µM,-3.55% (inactive)
same,inhibition,[11]; [19],-4.11%
same,inhibition,[11]; [20],-12.6%
same,inhibition,[12]; at 0.5 µM,0.78% (inactive)
same,inhibition,[12]; [21],12%
same,inhibition,[12]; [22],15.1%
same,inhibition,[13]; at 0.5 µM,0.09% (inactive)
same,inhibition,[13]; [23],-0.722%
same,inhibition,[13]; [24],15.2%
same,inhibition,[13]; [25],-5.24%
same,inhibition,[13]; [26],12.3%
same,inhibition,[14]; [27],2.88%
same,inhibition,[14]; at 0.5 µM,-10.1% (inactive)
same,inhibition,[14]; [28],11.4%
same,inhibition,[15]; at 0.5 µM,-9.12% (inactive)
same,inhibition,[15]; [29],-6.54%
same,inhibition,[15]; [30],-19%
same,inhibition,[16]; at 0.5 µM,11.1% (inactive)
same,inhibition,[16]; [31],-4.44%
same,inhibition,"[16]; cisplatin combination, at 5 µM",-18.7%
same,inhibition,[16]; [32],37.6%
same,inhibition,"[16]; single agent, at 5 µM",-1.38%
same,inhibition,[17]; at 0.5 µM,8.96% (inactive)
same,inhibition,"[17]; cisplatin combo, at 5 µM",-16.5%
same,inhibition,[17]; [33],7.33%
same,inhibition,[17]; [21],6.44%
same,inhibition,"[17]; single agent, at 5 µM",2.31%
same,inhibition,[18]; at 0.5 µM,-39.9% (inactive)
same,inhibition,[18]; [34],-11.9%
same,inhibition,[18]; [35],-53.9%
same,inhibition,"[18]; single agent, at 0.05 µM",57.4%
same,inhibition,"[18]; single agent, at 5 µM",8.34%
C[C@H]1COc2c(C3(N)CC3)c(F)cc3c(=O)c(C(=O)O)cn1c23,inhibition,[11]; at 0.5 µM,2.11% (inactive)
same,inhibition,[11]; [19],-7.87%
same,inhibition,[11]; [20],-10.7%
same,inhibition,[12]; at 0.5 µM,-20.7% (inactive)
same,inhibition,[12]; [21],-28.1%
same,inhibition,[12]; [22],-123%
same,inhibition,[13]; at 0.5 µM,-24.5% (inactive)
same,inhibition,[13]; [23],-30.5%
same,inhibition,[13]; [24],-26.3%
same,inhibition,[13]; [25],-33.6%
same,inhibition,[13]; [26],0.273%
same,inhibition,[14]; [27],-9.44%
same,inhibition,[14]; at 0.5 µM,-1.55% (inactive)
same,inhibition,[14]; [28],-1.09%
same,inhibition,[15]; at 0.5 µM,5.46% (inactive)
same,inhibition,[15]; [29],4.83%
same,inhibition,[15]; [30],-0.547%
same,inhibition,[16]; at 0.5 µM,-36.3% (inactive)
same,inhibition,[16]; [31],-17.3%
same,inhibition,"[16]; cisplatin combination, at 5 µM",-31.8%
same,inhibition,[16]; [32],22.3%
same,inhibition,"[16]; single agent, at 5 µM",-28.3%
same,inhibition,[17]; at 0.5 µM,-18.8% (inactive)
same,inhibition,"[17]; cisplatin combo, at 5 µM",-20.9%
same,inhibition,[17]; [33],-11.8%
same,inhibition,[17]; [21],-24.3%
same,inhibition,"[17]; single agent, at 5 µM",-38.1%
same,inhibition,[18]; at 0.5 µM,9.56% (inactive)
same,inhibition,[18]; [34],-3.27%
same,inhibition,[18]; [35],14.1%
same,inhibition,"[18]; single agent, at 0.05 µM",-13.5%
same,inhibition,"[18]; single agent, at 5 µM",10.7%
same,log fold change Tl+ flux,[1],-0.0868 (inactive)
same,log fold change Tl+ flux,[2],0.0568 (inactive)
same,log fold change Tl+ flux,[3],-0.0452 (inactive)
same,log fold change Tl+ flux,[4],-0.037 (inactive)
same,log fold change Tl+ flux,[5],0.00396 (inactive)
same,log fold change Tl+ flux,[6],-0.0195 (inactive)
same,log fold change Tl+ flux,[7],-0.0326 (inactive)
same,log fold change Tl+ flux,[8],-0.0136 (inactive)
same,log fold change Tl+ flux,[9],-0.0013 (inactive)
same,log fold change Tl+ flux,[10],-0.0265 (inactive)
Cn1nnc2c(C(N)=O)ncn2c1=O,inhibition,[11]; at 0.5 µM,10.5% (inactive) and 0.13% (inactive)
same,inhibition,[11]; [19],4.75% and -18.9%
same,inhibition,[11]; [20],25.6% and -6.43%
same,inhibition,[12]; at 0.5 µM,7.22% (inactive) and -24.1% (inactive)
same,inhibition,[12]; [21],1.03% and -18.7%
same,inhibition,[12]; [22],8.16% and -14%
same,inhibition,[13]; at 0.5 µM,6.91% (inactive) and -16.3% (inactive)
same,inhibition,[13]; [23],12.9% and -14.6%
same,inhibition,[13]; [24],4.06% and -13.6%
same,inhibition,[13]; [25],2.96% and -35.2%
same,inhibition,[13]; [26],1.26% and -29.8%
same,inhibition,[14]; [27],6.41% and 2.63%
same,inhibition,[14]; at 0.5 µM,6.2% (inactive) and -1.71% (inactive)
same,inhibition,[14]; [28],-10.8% and 7.27%
same,inhibition,[15]; at 0.5 µM,14.2% (inactive) and -4.55% (inactive)
same,inhibition,[15]; [29],6.32% and -9.95%
same,inhibition,[15]; [30],16.8% and -6.6%
same,inhibition,[16]; at 0.5 µM,-1.52% (inactive) and -18.4% (inactive)
same,inhibition,[16]; [31],-21% and -7.48%
same,inhibition,"[16]; cisplatin combination, at 5 µM",1.38% and -35.6%
same,inhibition,[16]; [32],-9.43% and 0.326%
same,inhibition,"[16]; single agent, at 5 µM",8.38% and -21.4%
same,inhibition,[17]; at 0.5 µM,-3.58% (inactive) and -13.6% (inactive)
same,inhibition,"[17]; cisplatin combo, at 5 µM",-29.7% and 13.3%
same,inhibition,[17]; [33],7.57% and -3.63%
same,inhibition,[17]; [21],-5.87% and -11.2%
same,inhibition,"[17]; single agent, at 5 µM",-2.81% and -25.8%
same,inhibition,[18]; at 0.5 µM,-15.1% (inactive) and -33.6% (inactive)
same,inhibition,[18]; [34],-16.2% and -3.96%
same,inhibition,[18]; [35],-16.4% and -48.4%
same,inhibition,"[18]; single agent, at 0.05 µM",-25.4% and 17.1%
same,inhibition,"[18]; single agent, at 5 µM",-10.6% and 18.5%
same,log fold change Tl+ flux,[1],-0.0478 (inactive)
same,log fold change Tl+ flux,[2],-0.022 (inactive)
same,log fold change Tl+ flux,[3],-0.0261 (inactive)
same,log fold change Tl+ flux,[4],-0.0309 (inactive)
same,log fold change Tl+ flux,[5],0.0144 (inactive)
same,log fold change Tl+ flux,[6],-0.00524 (inactive)
same,log fold change Tl+ flux,[7],-0.0169 (inactive)
same,log fold change Tl+ flux,[8],0.0357 (inactive)
same,log fold change Tl+ flux,[9],-0.0137 (inactive)
same,log fold change Tl+ flux,[10],0.06 (inactive)
O=NN(CCCl)C(=O)NCCCl,inhibition,[11]; at 0.5 µM,-5.7% (inactive)
same,inhibition,[11]; [19],-21%
same,inhibition,[11]; [20],-12%
same,inhibition,[12]; at 0.5 µM,-21.9% (inactive)
same,inhibition,[12]; [21],-14.5%
same,inhibition,[12]; [22],-18.3%
same,inhibition,[13]; at 0.5 µM,-8.21% (inactive)
same,inhibition,[13]; [23],-10%
same,inhibition,[13]; [24],-8.63%
same,inhibition,[13]; [25],-2.04%
same,inhibition,[13]; [26],-6.22%
same,inhibition,[14]; [27],3.47%
same,inhibition,[14]; at 0.5 µM,-1.58% (inactive)
same,inhibition,[14]; [28],19.3%
same,inhibition,[15]; at 0.5 µM,12.8% (inactive)
same,inhibition,[15]; [29],26.4%
same,inhibition,[15]; [30],2.42%
same,inhibition,[16]; at 0.5 µM,-12.6% (inactive)
same,inhibition,[16]; [31],-0.565%
same,inhibition,"[16]; cisplatin combination, at 5 µM",5.72%
same,inhibition,[16]; [32],22.3%
same,inhibition,"[16]; single agent, at 5 µM",10.8%
same,inhibition,[17]; at 0.5 µM,-5.05% (inactive)
same,inhibition,"[17]; cisplatin combo, at 5 µM",-0.239%
same,inhibition,[17]; [33],-34.5%
same,inhibition,[17]; [21],22.9%
same,inhibition,"[17]; single agent, at 5 µM",-38.3%
same,inhibition,[18]; at 0.5 µM,-14.2% (inactive)
same,inhibition,[18]; [34],-17.2%
same,inhibition,[18]; [35],-12.8%
same,inhibition,"[18]; single agent, at 0.05 µM",-3.95%
same,inhibition,"[18]; single agent, at 5 µM",10.1%
CN(C)CCCSc1ccccc1NC(=O)/C=C/c1ccccc1,log fold change Tl+ flux,[1],0.0773 (inactive)
same,log fold change Tl+ flux,[3],0.0654 (inactive)
same,log fold change Tl+ flux,[5],0.0123 (inactive)
same,log fold change Tl+ flux,[6],0.063 (inactive)
same,log fold change Tl+ flux,[7],0.0477 (inactive)
same,log fold change Tl+ flux,[8],0.0394 (inactive)
CC1CCN(CCCC(=O)c2ccc(F)cc2)CC1,log fold change Tl+ flux,[1],0.0312 (inactive)
same,log fold change Tl+ flux,[3],0.0189 (inactive)
same,log fold change Tl+ flux,[5],0.000816 (inactive)
same,log fold change Tl+ flux,[6],0.0359 (inactive)
same,log fold change Tl+ flux,[7],-0.0458 (inactive)
same,log fold change Tl+ flux,[8],0.0277 (inactive)
